The target in assay [1] is Aldehyde dehydrogenase, mitochondrial (Homo sapiens) (UniProt P05091). As to the kind of experiment: qHTS for Inhibitors of the Aldehyde Dehydrogenase Family (ALDH2) Primary screen (AID 2061308).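 Note: plate controls were vehicle for no effect and reference inhibitor for full effect; nearly all actives have a fitted effect of over 55% in size.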
Assay [2] concerns the target Retinaldehyde dehydrogenase 3 (Homo sapiens) (UniProt P47895). Put plainly: qHTS for Inhibitors of the Aldehyde Dehydrogenase Family (ALDH1A3) Primary screen (AID 2061315).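 Note: plate controls were DMSO vehicle for no effect and reference inhibitor for full effect.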
Assay [3] deals with Retinal dehydrogenase 2 (Homo sapiens) (UniProt O94788). Put plainly: qHTS for Inhibitors of the Aldehyde Dehydrogenase Family (ALDH1A2) Confirmation screens (AID 2061314). Note: potency is the fitted concentration of half-maximal effect; nearly all actives have a fitted effect of over 65% in size.
Assay [4] is described as follows: BET inhibitor-based combinations targeting novel dependencies in MECOM-rearranged (r) AML: SET-2 cell line (AID 2202231).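 For viability: plate controls were DMSO treated cells for no effect and wells without cells for full effect.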 Note: nearly all actives have a fitted effect of over 35% in size. Note: potency is the fitted concentration of half-maximal effect. Particulars: SET-2 AML cells viability, CellTiter-Glo luminescence, 48 h; viability: stronger effect = lower value, concentration not given here. Put shortly: (§1)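 Cells were plated at 500 per well and exposed to an 11-point dose series of each drug for 48 hr. Viability was measured by CellTiter-Glo luminescence, normalized to DMSO and empty-well controls, and summarized as AUC and per-cell-line Z-AUC.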

The nature of assay [5]: BET inhibitor-based combinations targeting novel dependencies in MECOM-rearranged (r) AML: MV-4-11 cell line (AID 2202233). Note: nearly all actives have a fitted effect of over 45% in size. Note: potency is the fitted concentration of half-maximal effect. Summed up:
(§2)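 Activity is given as area under the curve and as Z-AUC, mean-centred within each cell line. It comes from 11-point dose curves normalized to DMSO and empty wells. CellTiter-Glo luminescence was read after 48 hr drug exposure of 500 cells/well.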

Assay [6] in a line: BET inhibitor-based combinations targeting novel dependencies in MECOM-rearranged (r) AML: HNT-34 cell line (AID 2202234). Note: nearly all actives have a fitted effect of over 35% in size. Note: potency is the fitted concentration of half-maximal effect. Summed up: as §2
Assay [7] in a line: BET inhibitor-based combinations targeting novel dependencies in MECOM-rearranged (r) AML: AML-191 cell line (AID 2202236; note: nearly all actives have a fitted effect of over 35% in size; note: potency is the fitted concentration of half-maximal effect). Summed up: as §1
Assay [8] is described as follows: BET inhibitor-based combinations targeting novel dependencies in MECOM-rearranged (r) AML: AML-194 cell line (AID 2202237; note: nearly all actives have a fitted effect of over 40% in size; note: potency is the fitted concentration of half-maximal effect). Put shortly:
as §1

A short description of assay [9]: BET inhibitor-based combinations targeting novel dependencies in MECOM-rearranged (r) AML: UCSD-AML1 cell line (AID 2202235). Note: nearly all actives have a fitted effect of over 40% in size. Note: potency is the fitted concentration of half-maximal effect. Summed up:
as §2

A short description of assay [10]: BET inhibitor-based combinations targeting novel dependencies in MECOM-rearranged (r) AML: OCI-AML3 cell line (AID 2202232).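 Note: series mostly up to about 46 µM; plate controls were DMSO vehicle wells for no effect and wells without cells for full effect; nearly all actives have a fitted effect of over 35% in size.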 Particulars: Potency: OCI-AML3 viability. Put shortly:
as §1

This note sets out measurements from PubChem BioAssay (NCATS).

Inconclusive results are not listed. Values without a mark were called inactive. Activity calls are given as the source filed them. Calls come from the whole dose curve; as a rule, active = well fitted curve in the direction sought with a large enough effect; inconclusive = small, poorly fitted or top-dose-only effect, or another doubt; inactive = no such curve, though single readings can be large; an effect the other way counts as inactive or inconclusive.

With `Nc1ncnc2c1ncn2[C@@H]1O[C@@H]2COP(O)(=S)O[C@H]2[C@H]1O` (some centres undefined), the activity change, negative = inhibition in [1] was 4.01% [at 11.2 µM]; in assay [2] it was 2.78% [at 11.2 µM].

As for `CC(=O)C1CCC2C3CCC4C[C@@H](O)CCC4(C)C3CCC12C` (some centres undefined), the Potency result in [1] and in assay [2] was “inactive” each time.

For `O=C(N[C@@H]1N=C(c2ccccc2F)c2cccc3c2N(CC3)C1=O)c1cc2ccccc2[nH]1`, the Potency result in [1] and in assay [2] was “inactive” each time.

`Cn1c(-c2ccccc2)c(P(=S)(c2ccccc2)c2ccccc2)c2ccccc21`: the Potency result in assay [1] and in assay [2] was “inactive” in each case.

With `C#C[C@]1(O)CC[C@H]2[C@@H]3CC[C@H]4Cc5nc6nc7ccccc7n6cc5C[C@]4(C)[C@H]3CC[C@@]21C`, the Potency entry in [1] and in [2] was “inactive” each time.

On to `CCOc1ccc(CCNC(=O)c2ccc(C(=O)c3ccccc3)cc2)cc1OCC`, for which the Potency entry in assay [1] and in assay [2] was “inactive” each time.

Take `C=C1[C@@H](O)[C@]2(O)OC[C@]34C2[C@]2(C)C(C[C@H]3OC(=O)[C@H](O)[C@@]14O)C(C)=CC(=O)[C@H]2O` (some centres undefined): the Potency result in assay [1] and in assay [2] was “inactive” each time.

As to `CCOc1ccc(CCNC(=O)c2cc3ccccc3n2Cc2cccc(C)n2)cc1OCC`, the Potency entry in [1] and in assay [2] was “inactive” in each case.

In the case of `C=C(C)[C@@H]1[C@H]2OC(=O)[C@H]1[C@]1(O)C[C@H]3O[C@]34C(=O)O[C@H]2[C@]14C`, the Potency result in assay [1] and in assay [2] was “inactive” in each case.

On to `S=P(c1ccccc1)(c1ccccc1)c1c[nH]c2ccccc12`, for which the Potency entry in assay [1] and in assay [2] was “inactive” each time.

Regarding `CC(C)CCn1c(CN2CCN(C(=O)C3CC3)CC2)nc2c1c(=O)n(C)c(=O)n2C`, the Potency result in assay [1] and in assay [2] was “inactive” each time.

As to `C[C@@H]1CCC/C=C/[C@H]2C[C@@H](O)C[C@@H]2[C@@H](O)/C=C/C(=O)O1`, the Potency entry in [1] and in [2] was “inactive” in each case.

Consider `CCOc1ccc(CCNC(=O)c2cc3ccccc3n2Cc2cccc(C)c2)cc1OCC`, for which the Potency entry in [1] and in assay [2] was “inactive” throughout.

Consider `C/C=C(/C)C(=O)O[C@H]1[C@@H]2[C@H](C)C(=O)O[C@@H]2C[C@@H](C)[C@@H]2C=CC(=O)[C@]21C`, for which the Potency result in assay [1] and in [2] was “inactive” in each case.

For `Fc1cc(F)c2c(c1)C1C=CCC1C(c1cccnc1)N2` (centres undefined), the Potency entry in assay [1] and in [2] was “inactive” in each case.

On to `COc1ccc(C23CCC(=O)C=C2N(C)CC3)cc1OC` (centres undefined), for which the Potency entry in assay [1] and in assay [2] was “inactive” each time.

Regarding `COC1CC(O[C@H]2CC[C@@]3(C)C(CCC4C3CC[C@]3(C)[C@@H](C5=CC(=O)OC5)CC[C@]43O)C2)OC(C)C1O` (some centres undefined), the Potency result in assay [1] and in assay [2] was “inactive” in each case.

On to `CCOc1ccc(CCNC(=O)c2cc3cnccc3n2Cc2cccc(C)c2)cc1OCC`, for which the Potency result in [1] and in assay [2] was “inactive” each time.

As to `CC(C)=CCC[C@]1(C)C=Cc2c(O)c3c(c(CC=C(C)C)c2O1)O[C@]12C(=C[C@@H]4CC1C(C)(C)O[C@@]2(C/C=C(/C)C(=O)O)C4=O)C3=O`, the Potency entry in assay [1] and in assay [2] was “inactive” in each case.

With `CC(C)C1(OO)C=C2C(=O)CC3C(C)(C(=O)O)CCCC3(C)C2CC1` (centres undefined), the Potency result in assay [1] and in assay [2] was “inactive” throughout.

Regarding `CCCCCOc1cc2c(cc1-c1cc(/C=C/C(=O)O)ccc1O)C(C)(C)CCC2(C)C`, the Potency result in assay [1] and in assay [2] was “inactive” throughout.

`O=C(NCCN1CCC2(CC1)C(=O)NCN2c1cccc(F)c1)c1ccc2ccccc2c1`: the Potency result in [1] and in [2] was “inactive” each time.

Regarding `OC(CNc1ccccc1)Cn1c2ccc(Br)cc2c2cc(Br)ccc21` (centres undefined), the Potency result in assay [1] and in assay [2] was “inactive” in each case.

For `COC1CC(OC2CCC3(C=O)C(CCC4C3CCC3(C)C(C5=CC(=O)OC5)CCC43O)C2)OC(C)C1OC1OC(CO)C(O)C(O)C1O` (centres undefined), the Potency result in [1] and in assay [2] was “inactive” each time.

As for `O=C1Nc2ccc3ncsc3c2/C1=C/c1cnc[nH]1`, the Potency result in assay [1] and in assay [2] was “inactive” in each case.

Turning to `CC(=O)OC1CC(O)C2(C)C(CC(OC(C)=O)C3(C)C2CCC2(C)C(c4ccoc4)C(=O)C4OC423)C1(C)C` (centres undefined), the Potency entry in [1] and in [2] was “inactive” throughout.

Regarding `[Cl][Pt].[NH2-].[NH2-].c1ccncc1`, in [3], the Potency is 17900 nM (active).

As for `COc1ccc(-n2c(C)cc(-c3nnc4n3CCCCC4)c2C)cc1`, the Potency in assay [3] is 12700 nM (active).

`CN(C)NC(=O)CCC(=O)O`: the viability in assay [4] is 87.9%. In addition, the Potency result in assay [5], in assay [6], in assay [7] and in assay [8] was “inactive” each time.

As for `CC(=O)OC[C@H]1O[C@@H]([S-])[C@H](OC(C)=O)[C@@H](OC(C)=O)[C@@H]1OC(C)=O.CC[PH+](CC)CC.[Au]`, the Potency is 1180 nM (active) in [4]; 235 nM (active) in assay [5]; 833 nM (active) in assay [6]; 934 nM (active) in assay [9]; 1050 nM (active) in assay [7]; 2950 nM (active) in [8].

On to `CCOP(=O)(OCC)C(C)NC(=O)N(CCCl)N=O` (centres undefined), for which the Potency result in assay [10], in [5], in assay [6], in assay [9] and in [7] was “inactive” each time.

Consider `COc1cc(C(=O)N2CC[C@@H](O)[C@@H](N)C2)cc2nc(-c3cc4ccccc4n3CC3CC3)n(C)c12`, for which the viability in assay [4] was 103%. Also, the Potency entry in assay [6], in [9] and in assay [8] was “inactive” each time.

Consider `CC(N[C@H]1C[C@@H]1c1ccccc1)c1ccc2c(c1)OCCO2` (some centres undefined), for which the Potency entry in [6] and in [7] was “inactive” throughout. Besides, the Potency in [9] was 1050 nM (active).

Consider `CC(C)(O)/C=C\C(=O)[C@](C)(O)[C@H]1[C@H](O)C[C@]2(C)[C@@H]3CC=C4[C@@H](C=C(O)C(=O)C4(C)C)[C@]3(C)C(=O)C[C@@]12C`, for which the Potency in assay [4] was 1660 nM (active); in assay [7] it was 93.4 nM (active).
